From PubChem
A selection: hits, their analogues and other compounds. The true share with any hit is near 6.1%.
D1 antag: antagonists of human D1 dopamine receptor. activity change, negative = inhibition, % at 10 µM. 360,000 compounds, 3.2% hits. HEK293 TREx D1 cells, calcium flux, dopamine EC80; hits give low values; in the data active means activity change below about -30%
Target sequence (P21728 whole entry, looked up): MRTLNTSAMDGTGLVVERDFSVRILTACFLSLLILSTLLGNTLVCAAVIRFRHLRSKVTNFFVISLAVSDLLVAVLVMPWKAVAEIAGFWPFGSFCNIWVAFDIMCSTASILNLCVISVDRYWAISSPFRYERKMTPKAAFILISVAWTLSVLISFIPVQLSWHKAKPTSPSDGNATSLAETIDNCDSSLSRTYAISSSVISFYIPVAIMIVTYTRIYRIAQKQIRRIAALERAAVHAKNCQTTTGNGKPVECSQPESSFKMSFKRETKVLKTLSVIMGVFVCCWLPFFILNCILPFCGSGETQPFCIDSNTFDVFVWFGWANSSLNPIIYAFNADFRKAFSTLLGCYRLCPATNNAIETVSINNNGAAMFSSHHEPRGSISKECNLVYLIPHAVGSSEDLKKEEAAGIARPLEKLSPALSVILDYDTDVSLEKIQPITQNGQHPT
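Inducible Hek293 Trex D1 cells (tetracycline, overnight, 30 C). Calcium dye 30–90 min RT. Antagonist mode: EC80 dopamine added after 180 s compound read.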
D1 agonist: activates the human D1 dopamine receptor; HEK293 T-REx D1 cells, calcium flux, agonist mode; activation, % at 2 µM; P21728; 360,000 compounds, 1% hits; in the data active means activation above about 30%
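Agonism was scored from calcium flux recorded over 180 s (1 read/s) after pintool compound addition, following a 10-cycle baseline. Cells were inducible force-coupled HEK293 TREx D1, plated overnight at 30 C and loaded with no-wash calcium dye.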
DRD3 antagonist: antagonists of human D3 dopamine receptor; D3R cells, DiscoveRx beta-arrestin luminescence, antagonist mode; hits give low values; max response, negative = inhibition, %; 360,000 compounds, 2.5% hits; in the data active means max response below about -50%; inconclusive means no clear call, values can overlap the other calls
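Cells plated overnight at 1500 cells/well, then exposed to library compounds with dopamine controls for 90 minutes at 37 degrees C. DiscoveRx reagent added for 30–60 minutes at room temperature; luminescence read, quantitative HTS format.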
D3 ag: D3 dopamine receptor (human) agonism; P35462; D3R DiscoveRx beta-arrestin cells, luminescence, 90 min; 410,000 compounds, 0.58% hits; max activation, %; in the data active means max activation above about 30%
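Agonist mode: compounds and dopamine controls were applied to plated cells for 90 min at 37 degrees C after an overnight attachment at 1500 cells/well. Luminescent read-out followed 30 - 60 minutes at room temperature with DiscoveRx detection reagent.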
D1 potentiator: human D1 dopamine receptor positive modulation. P21728. HEK293 TREx D1 cells, calcium flux, dopamine EC20 potentiation. potentiation, % at 10 µM. 360,000 compounds, 0.036% hits. AID 504651; in the data active means potentiation above about 30%
Each line names hits and unclear results; the compound was inactive in the other large screens; ! = not confirmed by another sample.

COc1nn(CSP(=S)(OC)OC)c(=O)s1	none (no result: D1 antag, D1 agonist, DRD3 antagonist, D1 potentiator)
CN1C(=O)C(=Cc2ccc(N3CCCCC3)o2)C(=O)N(C)C1=S	D1 agonist 85
COc1ccc(CN2CCCC(C(=O)c3cccc(Cl)c3)C2)cc1 (stereo not given)	DRD3 antagonist -73
Fc1ccc2c(c1)nnn2C1CCN(Cc2c(Cl)cccc2Cl)CC1	none
COC(=O)C1=C(c2ccccc2OCc2ccccc2)C[C@@H]2CC[C@H]1N2C(=O)NCCOc1ccc(OC)cc1	D1 antag -38, DRD3 antagonist inconclusive
Cc1ccc2c(CN3CC=C(c4ccccc4)CC3)cc(=O)oc2c1C	D3 ag 40
Cc1ccc(OCC(=O)Nc2ccc(Cl)cc2C(=O)c2ccccc2)c(Br)c1	none (no result: DRD3 antagonist)
C[C@H](N)[C@H](O)c1ccc(O)c(O)c1	none (no result: D1 antag, D1 agonist, DRD3 antagonist, D1 potentiator)
N#CC(C#N)=NNc1ccc(-n2ccc(C(F)(F)F)n2)cc1	D1 antag -36, D1 agonist 33
Cc1cc(Cl)ccc1OCC(=O)O	DRD3 antagonist -110
COc1ccc(CNCCc2c[nH]c3ccccc23)c(OC)c1C	DRD3 antagonist -71
CCn1ccnc1CN1CCCC(C(=O)c2cc(Cl)ccc2OC)C1 (stereo not given)	none
Oc1cc2c(cc1CN1CCN(c3ccc(F)cc3)CC1)OCO2	DRD3 antagonist -66 (no result: D1 potentiator)
Clc1ccc2c(c1)C(c1ccccc1)=NCc1nncn1-2	none (no result: D1 antag, D1 agonist, DRD3 antagonist, D1 potentiator)
COc1ccc2[nH]cc(CCN(C(C)C)C(C)C)c2c1	none (no result: D1 antag, D1 agonist, DRD3 antagonist, D1 potentiator)
N=C1SCC(=O)N1Cc1ccccc1	D1 antag -31
Nc1c(C(=O)Nc2ccc(Br)cc2F)sc2nc3c(cc12)N1CCC3CC1	D1 antag -32 (no result: DRD3 antagonist)
COc1ccc(NC(=O)c2cccn(Cc3ccc(Cl)cc3)c2=O)c(OC)c1	D1 antag -40 (no result: DRD3 antagonist)
COCCCNC(=O)c1c(NC(=O)c2ccccc2Cl)n(Cc2ccccc2)c2nc3ccccc3nc12	D1 agonist 40, DRD3 antagonist inconclusive
O=C(Nc1ccccc1C(F)(F)F)c1cccn(Cc2ccccc2)c1=O	none (no result: D1 antag, DRD3 antagonist)
COC(=O)[C@@]1(Cc2ccc(F)cc2)[C@H]2c3cc(C(=O)N(C)C)[nH]c3C[C@H]2CN1C(=O)c1ccccc1	D1 antag -33
O=C(c1cccc2ccccc12)C1CCCN(Cc2ccon2)C1 (stereo not given)	DRD3 antagonist -68
CC(Cc1ccccc1)NCCn1cnc2c1c(=O)n(C)c(=O)n2C (stereo not given)	none (no result: D1 antag, D1 agonist, DRD3 antagonist, D1 potentiator)
O=C(CCN1CCN(CCO)CC1)N1c2ccccc2Sc2ccc(C(F)(F)F)cc21	DRD3 antagonist -74
CN1CN(c2ccccc2)C2(CCN(CCCSc3ccccc3NC(=O)/C=C/c3ccccc3)CC2)C1=O	DRD3 antagonist -107 (no result: D1 antag, D1 agonist, D1 potentiator)
COc1ccc(OCC(=O)N2CCN(Cc3cccc(OC)c3OC)CC2)cc1	none (no result: DRD3 antagonist)
Cc1cc(C)cc(-n2c(C)cc(/C=C3\C(=O)NC(=O)N(C)C3=O)c2C)c1	DRD3 antagonist -65
C[C@@H]1C[C@H]2OC(=O)C3(CO3)[C@H]2[C@H](O)[C@]2(C)C(=O)C3OC3[C@@H]12 (stereo not given in full)	none (no result: DRD3 antagonist, D3 ag)
COCc1ccc(CN2CCCC(C(=O)c3sccc3C)C2)o1 (stereo not given)	DRD3 antagonist inconclusive
CCCCCc1nc2ccccc2c(=O)n1-c1ccc(C)cc1	none (no result: DRD3 antagonist)
CCC(=O)O[C@@](Cc1ccccc1)(c1ccccc1)[C@@H](C)CN(C)C	none (no result: D1 antag, D1 agonist, DRD3 antagonist, D1 potentiator)
Oc1ccc(Cl)cc1CN1CCN(Cc2ccccc2)CC1	DRD3 antagonist -66
CCCC1=Nc2cc(C(=O)NC3CCC(C)CC3)ccc2Sc2ccccc21 (stereo not given)	none (no result: DRD3 antagonist)
Cc1ccc2[nH]c(C)c(CCNCc3ccco3)c2c1	none
Cc1cccc(NC(=O)Cn2cc(C(=O)c3ccccc3)c3ccccc32)c1	none (no result: DRD3 antagonist)
O=C(O)CCCCCCNC1c2ccccc2CCc2ccccc21	none (no result: D1 antag, D1 agonist, DRD3 antagonist, D1 potentiator)
COC(=O)c1ccc(CN2CCN(Cc3ccccc3)CC2)cc1	DRD3 antagonist -81
C[C@@H]1NCCc2cc(O)c(O)cc21	DRD3 antagonist -74
CC(Cc1cccs1)NCc1ccccc1 (stereo not given)	none
CN1[C@@H]2CC[C@H]1CC(OC1c3ccccc3CCc3ccccc31)C2 (stereo not given in full)	D1 antag -43, D1 agonist 44, DRD3 antagonist -91
COCCCNC(=O)Cn1cc(/C=C2\C(=O)NC(=O)N(c3ccccc3F)C2=O)c2ccccc21	D1 agonist 32
Cc1cccc(N2CCc3c2nc2ccccc2c3N)c1	D1 antag -32!, DRD3 antagonist inconclusive
